Publication PMC7819943, “Rice protein-binding microarrays: a tool to detect cis-acting elements near promoter regions in rice”
The full ranking holds about 68,000 sequences; the median of “fluorescence intensity (a.u.)” is about 9,100, and the highest 2% start at about 16,000. The full list was thinned out, with the highest values kept by preference.

Biological target: OsWRKY34 (Oryza sativa, UniProt Q0JBA9 1-250)
Test: protein-binding microarray (RPBM); PBS, 2% BSA, 51.3 ng/ul salmon testes DNA, 50 uM zinc acetate, 200 nM TF, 25 C, 1 h; high values mean tight binding
Conditions: protein: recombinant; tags: N-terminal polyhistidine and DsRed monomer fusion (pET32a); label: CyDye5-dUTP incorporated in the synthesized complementary strand; 3' TTTTT single-stranded linker to array surface; dsDNA, one strand shown
In short: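 The binding signal is fluorescence intensity per feature, in arbitrary units, read on an Axon 4000B scanner. Polyhistidine- and DsRed-tagged transcription factors (N-terminal fusions) from E. coli BL21-CodonPlus were purified on Ni–NTA and applied at 200 nM for 1 h at 25 °C to a double-stranded, BSA-blocked custom Agilent array in buffer with 50 µM zinc acetate.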

OsWRKY34, sequence (Q0JBA9 entry or part of it): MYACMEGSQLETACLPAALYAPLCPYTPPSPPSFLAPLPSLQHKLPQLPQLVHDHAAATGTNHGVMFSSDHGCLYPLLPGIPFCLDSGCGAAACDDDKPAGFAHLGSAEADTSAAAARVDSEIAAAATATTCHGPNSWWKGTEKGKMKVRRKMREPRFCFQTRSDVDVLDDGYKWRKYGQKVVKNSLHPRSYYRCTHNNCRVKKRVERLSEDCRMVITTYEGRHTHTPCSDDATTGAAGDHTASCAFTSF

Sequence | binding signal
TTTTTTTTCTGTTAGTACTGTTTTTGGTCCAAACATCTTTCGGAGTCACCTAGTGCAG | 8180 fluorescence intensity (a.u.)
CAGCCCGCCGCCCCGCCCCGCCCCGCCGCAGGTCATTGACCGGAGTCACCTAGTGCAG | 16400 fluorescence intensity (a.u.)
GGGGTATAATTTGTGTCTTAGCTGATAGAATGTGCAGTTGCGGAGTCACCTAGTGCAG | 9980 fluorescence intensity (a.u.)
AAACGTATGGCTGCTCTCTCTCTGCTGATGATCTCTCTCTCGGAGTCACCTAGTGCAG | 8180 fluorescence intensity (a.u.)
TTGGATTGGGCTGCGGACCTGCGGTGGAGGGATTCAGGGTCGGAGTCACCTAGTGCAG | 8240 fluorescence intensity (a.u.)
TTATTTTGTGATTACTATCTCTCCGTTCATGTTTCTATCTCGGAGTCACCTAGTGCAG | 16400 fluorescence intensity (a.u.)
GCCCTTAACGCGATCATGTAACAATGTATCTAAGCCTATACGGAGTCACCTAGTGCAG | 8200 fluorescence intensity (a.u.)
ACTCTTGGTATGTTCTGCTTAGATACACTGTGTTGCTTGCCGGAGTCACCTAGTGCAG | 9380 fluorescence intensity (a.u.)
CAGGCGACCACCTCCAGCTCCGCGCCATCTCCATGTCATCCGGAGTCACCTAGTGCAG | 10800 fluorescence intensity (a.u.)
CTGATTATACCATTGTTTTCGTTGCAACTAAATCTTGATACGGAGTCACCTAGTGCAG | 9280 fluorescence intensity (a.u.)
GCGGGATGGGGAGGCGGCGCCGCGAGGAGGAGGGGATGGGCGGAGTCACCTAGTGCAG | 11900 fluorescence intensity (a.u.)
CAATTTGGCATTTGGCATTTGCTAGTCTATAGTAGCAAATCGGAGTCACCTAGTGCAG | 8130 fluorescence intensity (a.u.)
TGTCTCTCTTTGACATCTTGTTTCCCATAACCTAAAGATACGGAGTCACCTAGTGCAG | 8260 fluorescence intensity (a.u.)
GGAGGAGGTGGCGGCGGAGGGGTTGGTGGTGGAGGTGGTCCGGAGTCACCTAGTGCAG | 20800 fluorescence intensity (a.u.)
TTTTGGTACGTTATTAGTGTGTGTATCAGTTTTTAAGTTCCGGAGTCACCTAGTGCAG | 9430 fluorescence intensity (a.u.)
GAATCATGAGTTGGTTGGGTTGGCATTAAACTGTTTTGAGCGGAGTCACCTAGTGCAG | 12100 fluorescence intensity (a.u.)
AATGTTTGACGCCGTTGACTTTTTTAAAAATGTTTGGCCGCGGAGTCACCTAGTGCAG | 29800 fluorescence intensity (a.u.)

Sequence | binding signal
GGTCAAATACGTACTAAAAAGTCAACGGTGTCAAACATTTCGGAGTCACCTAGTGCAG | 12900 fluorescence intensity (a.u.)
GTATTTTCGATTGTTTACACTATAATTAGACTGTTTTATACGGAGTCACCTAGTGCAG | 8600 fluorescence intensity (a.u.)
TACTACTCTCGTGTGGCAAAATTTTGTCTTAGTTCTTGAACGGAGTCACCTAGTGCAG | 8100 fluorescence intensity (a.u.)
GGCTTTTATGGGGCGGGCTTTCTTTGGTCAATGGTCACTACGGAGTCACCTAGTGCAG | 32200 fluorescence intensity (a.u.)
ATTTTATCACCCTGCTTAGAGTTTCGCCCGGAGCCATGAACGGAGTCACCTAGTGCAG | 10700 fluorescence intensity (a.u.)
TGTTGACTTTTGGATACATGTTTGACAATTCGTCTTATTTCGGAGTCACCTAGTGCAG | 14700 fluorescence intensity (a.u.)
CATCTTCGTCCTTTAAATTTGTTTTATTTTAAATCCTCTACGGAGTCACCTAGTGCAG | 8400 fluorescence intensity (a.u.)
AGGAGGAGGAGGAGGAGGAGGAGGAGGCGGTGGGAGGGATCGGAGTCACCTAGTGCAG | 14800 fluorescence intensity (a.u.)
CCTTGTATTCGGCCCGCACACGCCAACCTGTCCTGTTCTGCGGAGTCACCTAGTGCAG | 9600 fluorescence intensity (a.u.)
CGCGCGCGCGCGCGTACGTGGGAACAGAGAGCGGCGCCGACGGAGTCACCTAGTGCAG | 27900 fluorescence intensity (a.u.)
GACCGACTACTCCTACAAACATTACTCAAGTCATTGCAAACGGAGTCACCTAGTGCAG | 8200 fluorescence intensity (a.u.)
AGTGGTGATCGCCGCGGTTGGGTTTCTTGGATTGGGCTGTCGGAGTCACCTAGTGCAG | 8720 fluorescence intensity (a.u.)
CTTCTGCTCTCTAGCTAGCCTTCTTCCTATTGGAAGCTTCCGGAGTCACCTAGTGCAG | 9230 fluorescence intensity (a.u.)
TTTACATCTAATATTTTTTATTTGGGGTTCAGCGGGCATTCGGAGTCACCTAGTGCAG | 11100 fluorescence intensity (a.u.)
CTCGCGCGCCCCGCCCGTTTCGCCTCGGCCGCCTCCTCCACGGAGTCACCTAGTGCAG | 8480 fluorescence intensity (a.u.)
ATTCTGTAACCCGCTGCGGGCAACGGCCGGACGTGCAATCCGGAGTCACCTAGTGCAG | 9630 fluorescence intensity (a.u.)
ACTTGATGTTCTTTCGTTCTTTCCTGCGAAAACGTCAGGCCGGAGTCACCTAGTGCAG | 25600 fluorescence intensity (a.u.)
